Measurements reported in ChEMBL document CHEMBL1961873, “Compounds: GSK PKIS; Assays: Nanosyn kinase panel” (2012).

Target: T1, NUAK family SNF1-like kinase 1 (Homo sapiens) (UniProt O60285)
T1 sequence (whole entry): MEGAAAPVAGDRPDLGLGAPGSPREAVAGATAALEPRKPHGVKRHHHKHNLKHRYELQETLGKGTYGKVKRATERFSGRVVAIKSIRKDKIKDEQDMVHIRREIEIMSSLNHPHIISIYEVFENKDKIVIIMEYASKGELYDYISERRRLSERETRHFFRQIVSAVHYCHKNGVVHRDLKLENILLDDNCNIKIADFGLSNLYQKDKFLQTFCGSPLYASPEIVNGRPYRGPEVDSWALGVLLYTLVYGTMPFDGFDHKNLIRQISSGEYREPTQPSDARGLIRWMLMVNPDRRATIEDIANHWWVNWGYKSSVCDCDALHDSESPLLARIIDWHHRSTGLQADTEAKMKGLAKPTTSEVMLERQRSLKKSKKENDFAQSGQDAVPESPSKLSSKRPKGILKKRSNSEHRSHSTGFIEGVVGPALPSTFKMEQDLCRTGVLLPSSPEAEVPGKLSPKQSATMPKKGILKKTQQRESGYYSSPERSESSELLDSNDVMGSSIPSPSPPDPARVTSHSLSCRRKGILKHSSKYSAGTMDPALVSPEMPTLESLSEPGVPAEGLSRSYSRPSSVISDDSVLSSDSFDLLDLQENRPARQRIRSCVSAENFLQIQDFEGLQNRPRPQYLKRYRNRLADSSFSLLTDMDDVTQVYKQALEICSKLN
Conditions: at 1 µM

SMILES | inhibition
CCCN1CCC(Oc2cc(Nc3nc(Nc4cccc(F)c4C(N)=O)c4cc[nH]c4n3)c(OC)cc2Cl)CC1 | 9.7%
COc1cc(C)c(NC(=O)CN(C)C)cc1Nc1nc(Nc2cccc(F)c2C(N)=O)c2cc[nH]c2n1 | 4.12%
CC1=C(C(=O)Nc2ccc3[nH]ncc3c2)C(c2ccc(Cl)c(Cl)c2)CC(=O)N1 (centres undefined) | 14.9%
CCn1c(-c2nonc2N)nc2cncc(C(=O)N3CC[C@H](N)C3)c21 | 0.59%
NS(=O)(=O)c1ccc(N/N=C2\C(=O)Nc3ccc(C(=O)NCCc4c[nH]cn4)cc32)cc1 | 83.5%
CCCN1CCC=C(c2ccc(Nc3nc(Nc4ccccc4C(N)=O)c4cc[nH]c4n3)c(C)c2)C1 | 69.8%
CCn1c(-c2nonc2N)nc2cncc(C(=O)N3CCNCC3)c21 | 2.51%
Nc1nc(-c2ccc3c(c2)C(=Cc2cc(Br)c(O)c(Br)c2)C(=O)N3)cs1 | 5.77%
COc1ccc2cc(-c3c(-c4ccncc4)nc(-c4ccc([S+](C)[O-])cc4)n3C)ccc2c1 (centres undefined) | 2.13%
CC(C)=Cc1cccc2c1/C(=N/Nc1ccc(S(N)(=O)=O)cc1)C(=O)N2 | 87.3%
CS(=O)(=O)CCNCc1nc(-c2ccc3ncnc(Nc4ccc(F)c(Cl)c4)c3c2)cs1 | 2%
NC(=O)c1ccc(-c2nc(-c3ccccn3)c(-c3ccc4c(c3)OCO4)[nH]2)cc1 | 1.15%
COC(=O)Nc1nc2cc(Oc3cccc(NC(=O)Nc4cc(C(F)(F)F)ccc4F)c3)ccc2[nH]1 | -3.14%
Cc1nnc(-c2ccc(C)c(-c3ccc(C(=O)Nc4cccc(C#N)c4)cc3)c2)o1 | 2.37%
